Measurements taken from PubChem BioAssay AID687010 (National Center for Advancing Translational Sciences (NCATS), 2013).
Active and inactive are the calls of the source.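 How the source made its calls: active means a significant rise in survival of treated spinal muscular atrophy model mice compared with vehicle-treated controls; inactive means no significant rise in survival.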

Test: Extended Characterization of SMN2 Inhibitors: Survival Studies
Details: SMNdelta7 SMA mice, 50 mg/kg i.p. twice daily
Source text: Spinal muscular atrophy (SMA) is caused by insufficient levels of the survival motor neuron protein SMN. The SMN locus on chromosome 5q13 contains two inverted copies of SMN called SMN1 and SMN2 which are 99% identical at the amino acid level. SMN1 is a fully functional protein and SMN2 skips exon 7 90% of the time. Skipping of exon 7 produces non-functional protein product. 10% of the SMN2 protein includes exon 7 and is fully functional. In the SMA disease state, mutations in the SMN1 locus are the cause of the disease state. Because only 10% of SMN2 is of the fully functional form, it is not sufficient to overcome the deficiency produced by the loss of the SMN1 product. A therapy that either increase the amount of SMN2 product made or to increase the inclusion of exon 7 has been proposed for the treatment of SMA. We have previously filed a probe report and have now done further SAR and further characterized the resulting compounds in mice studies. […]
Studies were approved by the National Institute of Neurological […] and Stroke Animal Care Committee and performed in accordance with the National Institutes of Health Guide for the Care and Use of Laboratory Animals. […] For survival studies, litters were maintained and kept with the mother until P21, after which if any SMA pups survived they were weaned and continued to be monitored.
In the case of `O=C(O)C1CCN(c2ncc(-c3ccc4c(c3)OCCCO4)s2)CC1`, the outcome is reported as “active; yes”.
